Assay outcomes: PubChem, National Center for Advancing Translational Sciences (NCATS)
Methyltransferases – Primary Screen for Target Class Profiling of Small Molecule Inhibitors of Methyltransferases | 25,000 compounds, 3.9% hits | AID 1745853, 2022 | calls only at 40 µM | purified enzyme, MTase-Glo SAH luminescence; stronger effect = lower value; call rule not given here
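Each enzyme was assayed with SAM and its substrate. SAH formation detected by MTase-Glo luminescence; single-point 40 uM screen[…].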
* hit, by the source's call; i = inactive; + = active, no number; ! = not active in a repeat. This is one part of a sample in which hits are shown more often than they occur. % is scaled to controls: 0 for no effect and ±100 for the full control effect.

SMILES	Methyltransferases
CCCn1c(C)cnc1CCNC(=O)CC1CCN(C(C)=O)CC1	i
COc1cc(C(=O)O)ccc1NC(=O)[C@@H]1N[C@@H](CC(C)(C)C)[C@](C#N)(c2ccc(Cl)cc2F)[C@H]1c1cccc(Cl)c1F	+
CCC(C)NC(=O)c1ccc2c(=O)n(C)c3nnc(SCc4ccc(C)cc4)n3c2c1 (configuration not stated)	i
Cc1oc(C(O)c2ccccc2)nc1C(=O)Nc1ccc(C(=O)Nc2ccccc2)cc1 (configuration not stated)	i
Cc1cccc(-c2nnn3c2nc(N2CCSCC2)c2cc(Cl)ccc23)c1	i
CC1CCN(C(c2ccc(F)cc2)c2ccc(C(C)C(=O)O)cc2-c2ccc(C(F)(F)F)cc2)CC1 (configuration not stated)	+
CC1(C(=O)NC2CCCCCC2)Cn2c(cc3sccc32)C(=O)N1Cc1cccnc1 (configuration not stated)	i
CCc1ccccc1N1C(=O)c2cc3ccccc3n2CC1(C)C(=O)NCc1ccccc1OC (configuration not stated)	i
COc1cc2nc(N3CCCCC3)nc(NC3CCN(C)CC3)c2cc1OC	+!
COc1ccc(OC)c(S(=O)(=O)N2CCc3nc(-c4ccccc4)[nH]c3C2)c1	i
COCCCNC(=O)c1cnc2c(c1)N(C(=O)Cc1cn(C)c3ccccc13)CCC2	i
CCN1CCC(n2cc(CNc3cc(Cl)c4ncc(C#N)c(Nc5ccc(F)c(Cl)c5)c4c3)nn2)CC1	+
CCCn1c(=O)c2ccc(C(=O)NC(C)C)cc2n2c(=O)n(CC(=O)N(C)c3ccccc3)nc12	i
CC(C)C(=O)OC[C@H]1O[C@H](O[C@H]2O[C@H](CO)[C@@H](O)[C@H](O)[C@H]2O)[C@H](O)[C@@H](O)[C@@H]1O	i
COc1cccc(-c2ccc(C(=O)NCCNC(=O)c3ccccc3OC)cc2)c1	i
Clc1ccc(CNc2nc3c(-c4ccccc4)nnn3c3ccccc23)cc1	i
CCOc1cccc(C2c3cccn3-c3sc4c(c3CN2C(=O)NCCC(=O)OC)CCCC4)c1 (configuration not stated)	i
O=C(Cn1nc2n(Cc3ccccc3)c(=O)c3ccccc3n2c1=O)NC1CCCCC1	i
CCCSCCCN1C(=O)c2cc(-c3cccs3)nn2CC1(C)C(=O)NC1CCCCC1 (configuration not stated)	i
CCOC(=O)c1cnc2ccc(C)cc2c1Nc1cccc(C)c1	i
COc1ccc(S(=O)(=O)c2nnn3c2nc(Nc2cccc(C)c2)c2ccccc23)cc1	i
COc1ccc(OC)c(NC(=O)N2Cc3c(sc4c3CCCC4)-n3cccc3C2c2ccccc2)c1 (configuration not stated)	i
COC(=O)[C@@H](N)Cc1ccc(O)c(O)c1	i
CC1CN(c2cc3c(cc2F)c(=O)c(C(=O)O)cn3-c2ccc(F)cc2F)CCN1 (configuration not stated)	i
CC(C)CCn1c(=O)c2ccc(C(=O)NC(C)C)cc2n2c(=O)n(Cc3c(F)cccc3Cl)nc12	i
SMILES	Methyltransferases
CCOCCCN1C(=O)c2ccc(-c3ccco3)n2CC1(C)C(=O)NC1CCCCC1 (configuration not stated)	i
COc1cc2nc(N3CCCCC3)nc(NC3CCN(Cc4ccccc4)CC3)c2cc1OC	+!
CCC(C)NC(=O)c1ccc2c(=O)n(C3CC3)c3nn(CC(=O)Nc4ccccc4F)c(=O)n3c2c1 (configuration not stated)	i
CCOc1ccc(-c2ccnc(NC[C@@H]3CCCO3)n2)cc1C(=O)O	i
C=C(C)C(=O)O[C@H]1/C(C=O)=C\CC/C(CO)=C/[C@H]2OC(=O)C(=C)[C@@H]2[C@@H]1OC	i
CCN1CCCC1CNC(=O)c1cc(S(=O)(=O)CC)c(N)cc1OC (configuration not stated)	i
CCOC(=O)c1cc2n(n1)CC(C)(C(=O)NC1CCCCCC1)N(c1ccc(F)cc1C)C2=O (configuration not stated)	i
OCc1ccccc1O[C@@H]1O[C@H](CO)[C@@H](O)[C@H](O)[C@H]1O	i
CCC(C(=O)NCc1ccccc1C)n1ccc2cc(S(=O)(=O)N3CCCCC3)ccc21 (configuration not stated)	i
COc1ccc2c(c1)c(CN1C[C@@H](CO)[C@H](c3nc(C)no3)C1)cn2C	i
CCCn1c(=O)c2ccc(C(=O)NC(C)CC)cc2n2c(SCC(=O)c3ccc(F)cc3)nnc12 (configuration not stated)	i
N#Cc1cnc2cnc(NCc3cccnc3)cc2c1Nc1ccc(F)c(Cl)c1	+
CC1(C(=O)NC2CCCC2)Cn2c(cc3ccccc32)C(=O)N1Cc1cccs1 (configuration not stated)	i
COc1cc(/C=C/C(=O)OCC2OC(OC3(CO)OC(CO)C(O)C3O)C(O)C(O)C2O)ccc1O (configuration not stated)	+
